Holding throughout (test): NCI-60 one-dose screen, 48 h (100 = growth as untreated, 0 = no growth, -100 = all killed)
In one assay the test system is SK-MEL-2 melanoma. The conditions noted are these: 10 µM unless noted.
The subject of another assay is EKVX NSCLC. The conditions noted are these: 10 µM unless noted.
The next assay deals with SN12C renal. The conditions noted are these: 10 µM unless noted.
In a further assay the test system is UO-31 renal. Conditions: 10 µM unless noted.
In another assay the test system is TK-10 renal. The conditions noted are these: 10 µM unless noted.
Another assay relates to ACHN renal. The conditions noted are these: 10 µM unless noted.
For another assay, the system named is A498 renal. The conditions noted are these: 10 µM.
In a further assay the test system is HL-60(TB) leukemia. The conditions noted are these: 10 µM unless noted.
In another assay the test system is CCRF-CEM leukemia. Conditions: 10 µM unless noted.
Another assay deals with SR leukemia. The conditions noted are these: 10 µM unless noted.
A further assay relates to RPMI-8226 leukemia. Conditions: 10 µM unless noted.
In another assay the test system is OVCAR-8 ovarian. Conditions: 10 µM unless noted.
The test system of the next assay is OVCAR-5 ovarian. Conditions: 10 µM unless noted.
The next assay relates to OVCAR-4 ovarian. Conditions: 10 µM unless noted.
A further assay deals with SK-OV-3 ovarian. The conditions noted are these: 10 µM unless noted.
The next assay deals with IGROV1 ovarian. Conditions: 10 µM unless noted.
The subject of another assay is OVCAR-3 ovarian. Conditions: 10 µM unless noted.
For another assay, the system named is HS 578T breast. Conditions: 10 µM unless noted.
The subject of another assay is MOLT-4 leukemia. The conditions noted are these: 10 µM unless noted.
The test system of another assay is CAKI-1 renal. The conditions noted are these: 10 µM unless noted.

This is part of a sample that, as a whole, favours compounds with a hit. Of some 83,000 tested, about 20% had one in any assay.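 Assay: single dose, 48 h. Readout: percent growth (0 = no net growth; negative = cell death). Active: <10.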 Unmarked numbers belong to inactive results. Calls of active or inactive are those of the source.

For `CCN(CCO)C(Cc1ccccc1)c1ccccc1` (stereo not drawn), the growth is 105% in the assay on SK-MEL-2 melanoma; 96.5% with EKVX NSCLC; 102% in the assay with SN12C renal; 94% in the assay with UO-31 renal; 101% with TK-10 renal; 108% in the assay with ACHN renal. For the same molecule, the growth in the assay with A498 renal is 96.3%; with HL-60(TB) leukemia, 111%; in the assay with CCRF-CEM leukemia, 2.74% (active); in the assay on SR leukemia it was 116%; in the assay on RPMI-8226 leukemia, 98.9%; with OVCAR-8 ovarian, 109%. In addition, the growth in the assay with OVCAR-5 ovarian was 93%; in the assay on OVCAR-4 ovarian it was 102%; with SK-OV-3 ovarian, 110%; in the assay with IGROV1 ovarian, 97.4%; with OVCAR-3 ovarian, 109%; in the assay on HS 578T breast, 105%.
As for `CCOC(=O)[C@@H](C)C[C@H](Cc1ccccc1)NC(=O)c1csc([C@@H](C[C@H](C(C)C)N(C)C(=O)[C@H](CC)NC(=O)[C@H]2CCCCN2C)OC(C)=O)n1`, the growth in the assay with SK-MEL-2 melanoma is 26.8%; in the assay with EKVX NSCLC, 38.6%; with SN12C renal, 19.1%; in the assay on UO-31 renal, 33.7%; in the assay on TK-10 renal, 69.6%; with ACHN renal, 25.9%. Moreover, the growth with A498 renal was -13.5% (active); in the assay on CCRF-CEM leukemia it was 3.51% (active); with MOLT-4 leukemia it was 9.18% (active); in the assay with SR leukemia it was 6.66% (active); in the assay with RPMI-8226 leukemia it was 19.2%; in the assay with OVCAR-8 ovarian, 5.75% (active). The growth in the assay on OVCAR-5 ovarian is 31.5%; in the assay on OVCAR-4 ovarian it was 37.4%; in the assay on SK-OV-3 ovarian it was 20.9%; with IGROV1 ovarian, 22.6%; with OVCAR-3 ovarian, -6.1% (active); in the assay with HS 578T breast it was 9.11% (active).
As to `COc1ccc([As]=[As]c2ccc(OC)c(NCS(=O)(=O)O)c2)cc1NCS(=O)(=O)O` (stereo not drawn), the growth in the assay on SK-MEL-2 melanoma was 23.9%; in the assay with EKVX NSCLC, 0.829% (active); in the assay on SN12C renal it was 12.4%; with UO-31 renal, 25.7%; with TK-10 renal it was -16.2% (active); in the assay with ACHN renal, 46.6%. Also, the growth is 20.9% with A498 renal; -13.9% (active) with CCRF-CEM leukemia; -0.189% (active) in the assay with MOLT-4 leukemia; -1.51% (active) in the assay on SR leukemia; -13% (active) with RPMI-8226 leukemia; 44% with OVCAR-8 ovarian. Also, the growth in the assay on OVCAR-5 ovarian was 63.8%; with OVCAR-4 ovarian, 14.9%; in the assay with SK-OV-3 ovarian, 91.6%; with OVCAR-3 ovarian, 9.01% (active); with HS 578T breast, 6.44% (active).
Take `COc1ccc(C(=O)c2cc(OC)c(OC)c(OC)c2)cc1OC(C)=O`: the growth in the assay on SK-MEL-2 melanoma was 47.8%; with EKVX NSCLC, 68.7%; in the assay on SN12C renal it was 29.5%; in the assay on UO-31 renal, 39.6%; in the assay on TK-10 renal, 74.8%; in the assay with ACHN renal, 36.7%. Also, the growth with HL-60(TB) leukemia was -37.1% (active); with CCRF-CEM leukemia, 13.8%; in the assay on MOLT-4 leukemia it was 13.9%; with SR leukemia, 11.9%; in the assay with RPMI-8226 leukemia, 20.4%; in the assay with OVCAR-8 ovarian it was 15.6%. Besides, the growth in the assay with OVCAR-5 ovarian is 57.9%; in the assay on OVCAR-4 ovarian, 57.7%; in the assay on SK-OV-3 ovarian, 24.2%; in the assay on IGROV1 ovarian it was 25.6%; in the assay on OVCAR-3 ovarian, 5.13% (active); in the assay with HS 578T breast it was 44.3%.
Take `O=C([O][Hg][CH2]C1OCCOC1[CH2][Hg][O]C(=O)c1ccccc1)c1ccccc1` (stereo not drawn): the growth in the assay on SK-MEL-2 melanoma was 95.4%; with EKVX NSCLC, 123%; with SN12C renal, 76.2%; in the assay with TK-10 renal, -99.5% (active); in the assay on ACHN renal it was -99.5% (active); in the assay on CAKI-1 renal, -94.7% (active). In addition, the growth with A498 renal was 132%; in the assay on HL-60(TB) leukemia it was -24.7% (active); in the assay on CCRF-CEM leukemia, -15.8% (active); in the assay with MOLT-4 leukemia, -8.85% (active); in the assay on SR leukemia, 2.54% (active); in the assay with RPMI-8226 leukemia, 12.3%. Moreover, the growth is 90% in the assay on OVCAR-8 ovarian; 112% in the assay on OVCAR-5 ovarian; -89.2% (active) with OVCAR-4 ovarian; 122% in the assay on SK-OV-3 ovarian; 46.3% with IGROV1 ovarian; -98.2% (active) in the assay on OVCAR-3 ovarian. Besides, the growth in the assay on HS 578T breast is 113%.
As to `CCOc1ccc(/C=C/[N+](=O)[O-])cc1`, the growth in the assay on SK-MEL-2 melanoma is 101%; with EKVX NSCLC it was 93.7%; in the assay on SN12C renal it was 94.5%; in the assay on UO-31 renal it was 71.1%; with ACHN renal, 96.3%; in the assay with CAKI-1 renal, 101%. Also, the growth with A498 renal is 78.1%; in the assay with HL-60(TB) leukemia it was 105%; in the assay with CCRF-CEM leukemia it was 90.6%; with MOLT-4 leukemia, 118%; with SR leukemia it was 67.5%; in the assay with RPMI-8226 leukemia, -36.4% (active). Further, the growth was 101% in the assay on OVCAR-8 ovarian; 89.8% with OVCAR-5 ovarian; 87.9% in the assay on OVCAR-4 ovarian; 111% in the assay on SK-OV-3 ovarian; 86.5% in the assay on IGROV1 ovarian; 86.3% in the assay with OVCAR-3 ovarian.
As for `O=[N+]([O-])CC(O)C(Cl)(Cl)Cl` (stereo not drawn), the growth was 150% with SK-MEL-2 melanoma; 101% in the assay with EKVX NSCLC; 106% with SN12C renal; 80.2% with UO-31 renal; 110% in the assay with TK-10 renal; 96.5% in the assay on ACHN renal. Besides, the growth in the assay with HL-60(TB) leukemia is 83.7%; in the assay with CCRF-CEM leukemia, -21.1% (active); in the assay with MOLT-4 leukemia, 107%; in the assay on SR leukemia, 98.5%; in the assay with RPMI-8226 leukemia, 71.7%; in the assay on OVCAR-8 ovarian it was 116%. For the same molecule, the growth in the assay on OVCAR-5 ovarian was 93.6%; in the assay on OVCAR-4 ovarian, 94.2%; in the assay on SK-OV-3 ovarian, 100%; in the assay on IGROV1 ovarian, 102%; in the assay on OVCAR-3 ovarian, 116%.
With `CC(C)[C@@H]1NC(=O)[C@]2(C)CSC(=N2)c2csc(n2)CNC(=O)C[C@@H](/C=C/CCS)OC1=O`, the growth with SK-MEL-2 melanoma was -28.2% (active); in the assay with EKVX NSCLC, 32.4%; with SN12C renal it was 31.7%; in the assay with UO-31 renal, 10.4%; in the assay on ACHN renal, 5.8% (active); with A498 renal it was -74.8% (active). For the same molecule, the growth in the assay with HL-60(TB) leukemia was 8.48% (active); in the assay on CCRF-CEM leukemia, 9.97% (active); in the assay with MOLT-4 leukemia, 7.47% (active); in the assay on SR leukemia, 12%; in the assay with RPMI-8226 leukemia, -15.4% (active); with OVCAR-8 ovarian it was -11.9% (active). The growth in the assay with OVCAR-5 ovarian was 25%; with OVCAR-4 ovarian, 27.7%; with SK-OV-3 ovarian, -12.6% (active); in the assay with IGROV1 ovarian it was 0.877% (active); in the assay with OVCAR-3 ovarian, -21.3% (active); in the assay with HS 578T breast it was 7.81% (active).

The values are drawn from PubChem BioAssay (NCI).
